The list is not random: actives were taken first. Their share in the collection is about 3.3%.
Calb FLC – affects C. albicans growth with fluconazole. C. albicans CaCi-2 (fluconazole-resistant clinical isolate) + fluconazole, Alamar Blue growth, 48 h. growth inhibition, % (no concentration beside the values). actives 0.57% (n = 300,000). AID 1979;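 active = growth inhibition above about 58% in most replicates, limit read from the data, passing the limit was not always enough; inconclusive = exactly half the replicates above a set limit; inactive = most replicates below a set limit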;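 note: all wells also contain fluconazole at 8 µg/ml as a sub-toxic cotreatment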
PHOSPHO1 inh – blocks human PHOSPHO1 phosphatase activity; Q8TCT1; recombinant PHOSPHO1, absorbance phosphatase assay; inhibition, % at 13.3 µM; actives 1.1% (n = 290,000); AID 1565; in the data active = inhibition above about 60%
H9c2 protect – protects H9c2 cardiomyocytes from peroxide injury | H2O2 injury protection, ATPLite, 2 h | protection from H2O2 cell death, % at 20 µM | actives 0.63% (n = 360,000);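 active = compounds giving at least 50% protection of heart cells from peroxide-induced death in the single-dose screen, raw or plate-pattern-corrected value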
Cl transport mod – modulators of human KCC2 chloride dependent transport | KCC2 cells, thallium flux FluoZin-2 fluorescence | B-score of Tl+ flux slope (higher = more flux/activation; lower = inhibition) at 10 µM | actives 2.2% (n = 190,000) | AID 1456;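 active = thallium flux slope and its plate-corrected score both differing from the plate sample mean at a set confidence after two filtering rounds, in either direction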;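 note: slope of fluorescence scaled to starting intensity during 10 to 20 s after thallium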
Target sequence (Q9H2X9 whole entry, looked up): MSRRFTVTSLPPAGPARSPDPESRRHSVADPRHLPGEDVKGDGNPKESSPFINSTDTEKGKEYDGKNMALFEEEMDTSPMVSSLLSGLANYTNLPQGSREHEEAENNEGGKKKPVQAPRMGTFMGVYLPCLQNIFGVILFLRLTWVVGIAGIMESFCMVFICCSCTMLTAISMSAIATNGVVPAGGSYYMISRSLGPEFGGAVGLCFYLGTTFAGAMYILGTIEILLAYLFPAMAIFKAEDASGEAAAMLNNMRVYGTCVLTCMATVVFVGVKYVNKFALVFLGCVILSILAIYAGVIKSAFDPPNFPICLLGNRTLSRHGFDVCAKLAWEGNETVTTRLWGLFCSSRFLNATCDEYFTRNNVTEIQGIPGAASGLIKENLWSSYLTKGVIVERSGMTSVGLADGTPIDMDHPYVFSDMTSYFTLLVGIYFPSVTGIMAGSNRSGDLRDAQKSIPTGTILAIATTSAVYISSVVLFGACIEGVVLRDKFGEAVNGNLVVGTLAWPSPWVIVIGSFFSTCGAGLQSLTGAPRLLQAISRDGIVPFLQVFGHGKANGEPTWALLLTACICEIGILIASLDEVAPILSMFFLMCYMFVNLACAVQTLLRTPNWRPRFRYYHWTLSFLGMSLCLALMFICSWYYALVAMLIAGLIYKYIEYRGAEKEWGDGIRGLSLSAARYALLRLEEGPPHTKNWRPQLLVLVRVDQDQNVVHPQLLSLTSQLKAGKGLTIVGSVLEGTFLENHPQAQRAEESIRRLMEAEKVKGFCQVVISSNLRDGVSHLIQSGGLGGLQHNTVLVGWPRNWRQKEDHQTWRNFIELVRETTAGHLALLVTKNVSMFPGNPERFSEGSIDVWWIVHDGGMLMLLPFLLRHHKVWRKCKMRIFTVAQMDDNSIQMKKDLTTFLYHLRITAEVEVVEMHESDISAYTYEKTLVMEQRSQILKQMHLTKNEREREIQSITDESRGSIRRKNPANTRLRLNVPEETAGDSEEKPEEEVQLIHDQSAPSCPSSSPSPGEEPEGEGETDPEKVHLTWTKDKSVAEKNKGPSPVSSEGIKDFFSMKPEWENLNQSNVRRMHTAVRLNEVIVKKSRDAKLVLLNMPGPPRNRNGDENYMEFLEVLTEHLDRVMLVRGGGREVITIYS
Efflux pump mplx – blocks antifungal efflux pumps in multiplex yeast assay; S. cerevisiae Candida pump triplex, Nile Red efflux; inhibition, % at 10 µM; actives 0.44% (n = 330,000); AID 485275;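 active = plate passing quality check with inhibition over a set limit, or well fluorescence over plate mean plus 4 SD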;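 note: Nile Red retained in pooled yeast measured as flow cytometry median fluorescence; higher means more Nile Red kept so more efflux inhibition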
KCC2 secondary – KCC2 (human) modulation, secondary assay; shares compounds with Cl transport mod; HEK293-KCC2, thallium flux, FluoZin2 fluorescence; stronger effect = higher value; normalised thallium flux (F/F0 slope) at 10 µM; actives 15% (n = 3,700); AID 1713;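 active = thallium flux slope above the same plate's solvent-only control mean plus 3 SD; inconclusive = the two replicate wells disagree; inactive = no significant difference from solvent-only control wells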
KCC2 bumet counter – thallium flux despite bumetanide block in KCC2 cells, secondary assay 3; shares compounds with Cl transport mod; HEK293-KCC2 + bumetanide/ouabain, thallium flux FluoZin2; stronger effect = higher value; normalized thallium flux at 10 µM; actives 49% (n = 3,700); AID 1714;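 active = thallium entry rate above the same plate's blocked-transporter control wells by more than 3 SD; inconclusive = the two repeat wells disagree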;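 note: raw slope of fluorescence over initial fluorescence between 10 and 20 s after thallium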
KCC2 sec2 – KCC2 (human) modulation, second secondary assay. shares compounds with Cl transport mod. HEK293-KCC2, thallium flux FluoZin2 fluorescence; actives lie on both sides; F/F0 rise rate, 10–20 s post-thallium. normalized thallium flux at 10 µM. actives 23% (n = 3,700). AID 1715;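 active = thallium flux slope more than 3 SD above or below the plate's solvent-only control mean, mostly below; inconclusive = the two repeat wells disagreed; inactive = no significant shift from solvent-only controls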
HEK293 Tl flux – parental HEK flux effect, counter-screen; shares compounds with Cl transport mod; HEK293 parental cells, thallium flux FluoZin2, ouabain; baseline-ratio fluorescence slope, 10–20 s after thallium; thallium flux rate (normalised fluorescence) at 10 µM; actives 46% (n = 3,700); AID 1716;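 active = thallium flux rate significantly above the same plate's solvent-only control wells, beyond their mean plus 3 SD; inconclusive = the two replicate wells gave conflicting results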
KCC2 retest ouab – modulates human KCC2 on retest with ouabain; raw Tl+ flux slope (below DMSO = inhibition, above = activation) at 10 µM; shares compounds with Cl transport mod; actives 48% (n = 3,700); HEK293-KCC2, thallium flux FluoZin2 fluorescence; bidirectional: low = inhibitor, high = activator;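 active = thallium flux slope beyond 3 SD from same-plate DMSO control mean in most replicates, usually higher, sometimes lower; inconclusive = repeat tests gave conflicting results; inactive = no significant difference from controls in most replicates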;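 note: slope of initial-normalized fluorescence between seconds 10 and 20 after thallium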
HEK293 Tl flux2 – counter-screen for KCC2 modulators: effect in parental HEK293 cells | shares compounds with Cl transport mod | thallium flux FluoZin-2 fluorescence slope | thallium flux slope at 10 µM | actives 33% (n = 3,700) | AID 1718;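 active = thallium flux slope above the same plate's solvent-control mean plus 3 SD in both duplicate wells; inconclusive = duplicate wells that disagreed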;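 note: run without ouabain in cells lacking the KCC2 cotransporter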
Large screens that a line does not name were inactive (follow-up assays come after a bar, where shown).

Cc1ncc(C)c2c([N+](=O)[O-])cccc12	none (no result: Calb FLC, PHOSPHO1 inh, Cl transport mod, Efflux pump mplx)
Cc1cc2nc(N3C(=O)CNC3=S)sc2cc1C	Cl transport mod 19 | KCC2 secondary 0.019 | KCC2 bumet counter 0.058 | KCC2 sec2 inactive | HEK293 Tl flux 0.026 | KCC2 retest ouab 0.041 | HEK293 Tl flux2 0.015
O=C(NNS(=O)(=O)c1ccccc1)C1CCCCC1	none (no result: Cl transport mod)
CC(=O)Nc1ccc(S(=O)(=O)NN=CCCc2ccccc2)cc1	none (no result: Calb FLC, PHOSPHO1 inh, Cl transport mod, Efflux pump mplx)
CC(C)CN(C(=O)c1ccc([N+](=O)[O-])s1)c1c(N)n(Cc2ccccc2)c(=O)[nH]c1=O	none (no result: Calb FLC, PHOSPHO1 inh, Cl transport mod)
Cc1ccc(S(=O)(=O)NC(=O)C2(C)CCN2C(=O)Cc2cc(F)ccc2F)nc1 (centres undefined)	none (no result: Calb FLC, PHOSPHO1 inh, Cl transport mod, Efflux pump mplx)
O=C(Cn1cc(C(=O)C(=O)N2CCOCC2)c2ccccc21)Nc1cccc(C(F)(F)F)c1	none (no result: Calb FLC, PHOSPHO1 inh, Cl transport mod, Efflux pump mplx)
Cc1ccc(/C=c2\s/c(=C(/C#N)C(=O)N3CCCC3)n(Cc3ccco3)c2=O)s1	Cl transport mod 8.2 | KCC2 secondary inactive | KCC2 bumet counter inactive | KCC2 sec2 0.0245 | HEK293 Tl flux inactive | KCC2 retest ouab inactive | HEK293 Tl flux2 inactive
Cc1ccc2nsnc2c1NS(=O)(=O)c1c(C)ccc2nsnc12	Cl transport mod 7.6 | KCC2 secondary inactive | KCC2 bumet counter 0.028 | KCC2 sec2 inactive | HEK293 Tl flux 0.02 | KCC2 retest ouab 0.029 | HEK293 Tl flux2 0.019
Cc1cc2c(cc1C)-c1nnc(-c3ccc4ccccc4n3)n1C(C)(C)C2	Cl transport mod -5 (no result: H9c2 protect) | KCC2 secondary inactive | KCC2 bumet counter inactive | KCC2 sec2 inactive | HEK293 Tl flux inactive | KCC2 retest ouab inactive | HEK293 Tl flux2 inactive
O=C(CSc1ccc(-c2ccc(F)cc2)nn1)N1CCCc2ccccc21	Cl transport mod -3.7 | KCC2 secondary inactive | KCC2 bumet counter inactive | KCC2 sec2 0.02 | HEK293 Tl flux inconclusive | KCC2 retest ouab 0.013 | HEK293 Tl flux2 inactive
CC(/C=C/c1ccco1)=N/NC(=O)c1ccccc1Cl	none
CCOc1ccc(-c2nc(-c3cccs3)c(CC(=O)O)s2)cc1OC	Cl transport mod -3.1 | KCC2 secondary inactive | KCC2 bumet counter 0.0058 | KCC2 sec2 inactive | HEK293 Tl flux inactive | KCC2 retest ouab inactive | HEK293 Tl flux2 inactive
C=CCn1c(CSc2nc3ccccc3s2)n[nH]c1=S	PHOSPHO1 inh 106, Cl transport mod -4.4 | KCC2 secondary inactive | KCC2 bumet counter 0.0093 | KCC2 sec2 0.024 | HEK293 Tl flux 0.0099 | KCC2 retest ouab 0.014 | HEK293 Tl flux2 inconclusive
CCN(CC)c1ncnc2c1ncn2[C@H]1CN(Cc2ccc(F)cc2)C[C@@H](CO)O1	none (no result: Calb FLC, PHOSPHO1 inh, Cl transport mod, Efflux pump mplx)
Cc1nonc1NC(=O)CSc1ccc(-c2ccccc2)nn1	Cl transport mod -8 | KCC2 secondary inactive | KCC2 bumet counter inactive | KCC2 sec2 0.022 | HEK293 Tl flux inactive | KCC2 retest ouab inconclusive | HEK293 Tl flux2 inactive
Cc1ccc(/C=C/C(=O)c2ccc(N3CCOCC3)cc2)s1	none
Cc1ccc(NC(=O)COC(=O)CCc2nc3ccccc3c(=O)[nH]2)cc1Cl	none
O=C(COC(=O)c1cnccn1)Nc1ncc(C(F)(F)F)cc1Cl	none (no result: Calb FLC, PHOSPHO1 inh, Cl transport mod)
CN(C)S(=O)(=O)c1ccc(Cl)c(C(=O)Nc2nc3ccccc3[nH]2)c1	none (no result: Cl transport mod) | KCC2 secondary inactive | KCC2 bumet counter inactive | KCC2 sec2 0.022 | HEK293 Tl flux inactive | KCC2 retest ouab 0.013 | HEK293 Tl flux2 inactive
CCN(C(=O)c1cccs1)C1CCS(=O)(=O)C1 (centres undefined)	none (no result: PHOSPHO1 inh, Cl transport mod, Efflux pump mplx)
Cc1ccc(C(=O)N2CCN(Cc3ccc4c(c3)OCO4)CC2)cc1C	none (no result: Cl transport mod)
COc1ccc(-c2nnc(-c3ccc(OCC(C)C)cc3)o2)cc1	Cl transport mod -5.5 | KCC2 secondary inactive | KCC2 bumet counter inactive | KCC2 sec2 inactive | HEK293 Tl flux inactive | KCC2 retest ouab inactive | HEK293 Tl flux2 inactive
CCOc1ccc(/C=N/NC(=O)c2cc(-c3ccccc3)nc3ccccc23)cc1O	none (no result: Cl transport mod)
CCC(=O)NC(c1ccco1)c1cc(Br)c2cccnc2c1O (centres undefined)	none (no result: Calb FLC, PHOSPHO1 inh, Cl transport mod, Efflux pump mplx)
CSCCC(NC(=O)c1ccc([N+](=O)[O-])cc1Cl)C(=O)OCC(=O)NCCCc1ccccc1 (centres undefined)	Cl transport mod -4.28 | KCC2 secondary inactive | KCC2 bumet counter inconclusive | KCC2 sec2 0.0263 | HEK293 Tl flux inactive | KCC2 retest ouab inconclusive | HEK293 Tl flux2 inactive
CC1OC(O[C@H]2CC[C@]3(C)C4C=C[C@]56OC[C@@]7(CC[C@@H](C)[C@H](C)C75)[C@H](O)C[C@@]6(C)[C@]4(C)CC[C@H]3C2(C)C)C(OC2OC(CO)C(O)C(O)C2OC2OCC(O)C(O)C2O)C(O)C1O (some centres undefined)	Cl transport mod 39.5 (no result: H9c2 protect, Efflux pump mplx) | KCC2 secondary 0.0129 | KCC2 bumet counter 0.0464 | KCC2 sec2 inactive | HEK293 Tl flux inactive | KCC2 retest ouab inconclusive | HEK293 Tl flux2 inactive
C=CCNC(=S)NNC(=O)c1cccn(Cc2ccc(Cl)cc2)c1=O	none
CCOCc1[nH]c(=S)[nH]c(=O)c1Cc1ccc(OCC(C)C)cc1	Cl transport mod 22 | KCC2 secondary 0.014 | KCC2 bumet counter 0.061 | KCC2 sec2 inactive | HEK293 Tl flux inconclusive | KCC2 retest ouab 0.04 | HEK293 Tl flux2 inconclusive
O=[N+]([O-])c1ccc(CSc2nc3ccccc3o2)cc1	none
CNC(=O)c1ccsc1NC(=O)CS(=O)(=O)c1ccc(F)cc1	none (no result: Calb FLC, PHOSPHO1 inh, Cl transport mod, Efflux pump mplx)
Cc1cccc(NC(=S)N=Nc2c(O)n(C)c3ccc(S(=O)(=O)N4CCOCC4)cc23)c1	Cl transport mod 11 | KCC2 secondary inconclusive | KCC2 bumet counter 0.055 | KCC2 sec2 inactive | HEK293 Tl flux 0.019 | KCC2 retest ouab inactive | HEK293 Tl flux2 inconclusive
Cc1nc(SCC(=O)N(C)C2CCS(=O)(=O)C2)c(C#N)c(C)c1C (centres undefined)	none (no result: Calb FLC, PHOSPHO1 inh, Cl transport mod)
Cc1cccc(C)c1NC(=O)C1(C)CCC(=O)N1CCc1c[nH]c2ccccc12 (centres undefined)	none (no result: Calb FLC, PHOSPHO1 inh, Cl transport mod, Efflux pump mplx)
CCCSc1oc(-c2ccco2)nc1S(=O)(=O)c1ccccc1	none
CC1(C)Cc2c(sc(NC(=O)C(=O)NCC3CCCO3)c2C(N)=O)CO1 (centres undefined)	none (no result: Cl transport mod)
C[C@@H](NC(=O)[C@H]1O[C@@H](n2cnc3c(N)ncnc32)[C@H](O)[C@@H]1O)c1cccc2ccccc12	none (no result: Calb FLC, PHOSPHO1 inh, Cl transport mod, Efflux pump mplx)
